The structures appear in SMILES notation. ± gives the standard deviation of the averaged measurements.

The text below walks through data of the supplement of paper PMC10720658.

In this assay the test system is AEK1 (Tb927.3.2440). The assay is described as follows: percent reduction in TR-FRET probe signal relative to DMSO control; higher = stronger displacement of ATP-site probe (binding). The note with it: 1 µM; incubation time 1 h.
As to `Cl.O=C1NCCc2[nH]c(-c3ccncc3)cc21`, the “percent reduction in TR-FRET probe signal” value (“percent reduction” below) amounted to 11.4 ± 8.5%.

As to `C=CC(=O)N1CCCC(n2nc(-c3ccc(Oc4ccccc4)cc3)c3c(N)ncnc32)C1` (configuration not stated), the “percent reduction” value worked out at 4.46 ± 4.9%.

As to `Cl.Cl.Fc1cc(-c2cccc3ncc(-c4cnn(C5CCNCC5)c4)nc23)cc(F)c1CN1CCOCC1`, the “percent reduction” value came to 10.7 ± 13%.

With `O=C(Cc1ccc(-c2ccc(OCCN3CCOCC3)cc2)cn1)NCc1ccccc1`, the “percent reduction” value is -1.26 ± 9%.

Regarding `CC[C@@](C)(Nc1ccnc(-c2c[nH]c3ncccc23)n1)C(=O)NCC(F)(F)F` [Decernotinib (VX-509)], the “percent reduction” value is -1.74 ± 4.4%.

For `C=CC(=O)Nc1ccc(CN2C(=O)N(c3cc(OC)cc(OC)c3)Cc3cnc(Nc4ccc(N5CCN(C)CC5)cc4)nc32)cc1`, the “percent reduction” value was 4.12 ± 14%.

Consider `COc1cc(Nc2ncc(F)c(Nc3ccc4c(n3)NC(=O)C(C)(C)O4)n2)cc(OC)c1OC` [R406 (free base)], for which the “percent reduction” value worked out at 87.4 ± 6%.

Take `Cl.Cl.Clc1ccc(Nc2nnc(Cc3ccncc3)c3ccccc23)cc1` [Vatalanib (PTK787) 2HCl]: the “percent reduction” value turned out to be 4.61 ± 8.7%.

Consider `Cc1ccccc1CN1C2=NCCN2C(=O)C2=C1CCN(Cc1ccccc1)C2` [TIC10 Analogue], for which the “percent reduction” value was -7.4 ± 3.3%.

With `COc1cccc(-c2cc(=O)c3ccccc3o2)c1N`, the “percent reduction” value was -1.76 ± 8%.

For `FC(F)(F)c1ccc(/C=C/c2nc(COc3ccc(CCCCn4ccnn4)cc3)co2)cc1` [Mubritinib (TAK 165)], the “percent reduction” value is 0.627 ± 0.93%.

Consider `Cc1cc2c(F)c(Oc3ncnn4cc(OC[C@@H](C)OC(=O)[C@H](C)N)c(C)c34)ccc2[nH]1`, for which the “percent reduction” value amounted to 8.47 ± 14%.
